Bioassay records deposited in PubChem by several laboratories.
ATG4B inhibitor: ATG4B protease inhibitors, primary screen, biochemical, fluorescence, uHTS; ATG4B cleavage of LC3-PLA2, NBD-HPC fluorescence, 1 h; Cysteine protease ATG4B (Homo sapiens), Q9Y4P1; actives 0.51% (n = 340,000); inhibition, % at 8.33 µM; in the data active means inhibition above about 40%
NadD inh: inhibitors of S. aureus NadD, primary screen, biochemical, colorimetric, uHTS. Nicotinate-nucleotide adenylyltransferase NadD (Staphylococcus aureus N315). purified NadD enzyme, colorimetric absorbance read-out. inhibition, % at 20 µM. actives 0.78% (n = 360,000); in the data active means inhibition above about 26%
Calb FLC: C. albicans growth inhibition with fluconazole, primary screen, CaCi-2 strain, Alamar Blue fluorescence; growth inhibition, % (test concentration not listed); actives 0.57% (n = 300,000); C. albicans CaCi-2 (fluconazole-resistant clinical isolate) + fluconazole, 48 h;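 active means growth inhibition above about 58% in most replicates, limit read from the data, passing the limit was not always enough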;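 further: all wells also contain fluconazole at 8 µg/ml as a sub-toxic cotreatment; 0% = median of DMSO wells and 100% = median of geldanamycin control wells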
Mot1-301 SUMO: yeast Mot1-301 growth rescue at high temperature, primary screen, SUMOylation pathway inhibitor project, S. cerevisiae, ATP luminescence, 38.5C. S. cerevisiae Mot1-301 growth rescue; percent above DMSO median, 100 means doubled. actives 1% (n = 320,000). growth rescue, % at 18.8 µM;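 active means every valid replicate shows activation above 250% relative to neutral control wells; inactive means the rest, any valid replicate at or below 250%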;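 further: OY570 slx delta 5 strain wells were the positive control but not used for scaling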
FAS TE block: FAS thioesterase domain inhibitors, primary screen, biochemical, fluorescence intensity, uHTS | inhibition, % at 15 µM | AID 602261, 2012 | actives 0.67% (n = 360,000) | recombinant FAS-TE, OMFH fluorogenic substrate, fluorescence endpoint;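 active means compounds whose normalised, plate-corrected inhibition of enzyme fluorescence in the single-dose primary screen is 50% or more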;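 further: 0% = DMSO with enzyme and 100% = substrate without enzyme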
FAS-TE inh conf: FAS thioesterase domain inhibitors, confirmation, biochemical, fluorescence intensity, single concentration | actives 45% (n = 2,300) | shares compounds with FAS TE block | recombinant FAS-TE, OMFH fluorogenic substrate | inhibition, % at 15 µM;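 active means compounds inhibiting the enzyme by at least 50% at 15 µM in any one of the replicates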;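 further: 0% = enzyme with DMSO only and 100% = wells lacking enzyme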
The depositor's hits bear a star; ? = inconclusive; / = no result given. Sampled rows, rich in hits. Any-hit rate of the full collection: about 3.1%.

SMILES	ATG4B inhibitor	NadD inh	Calb FLC	Mot1-301 SUMO	FAS TE block	FAS-TE inh conf
O=C(O)COc1ccccc1C(Nc1ccccn1)c1cc(Cl)c2cccnc2c1O (stereo not given)	15	38*	-2	43	54*	51*
COc1ccc(C(=O)NNC(=S)NC(=O)/C=C/c2cccs2)cc1	-4	9	51	-8	1	/
COc1ccc(CCN2CN(S(=O)(=O)c3ccc(C)cc3)c3nc4ccccc4nc32)cc1OC	-4	4	5	0	22	/
Cc1ccc([N+](=O)[O-])cc1NC(=O)C(Sc1ccccc1)c1ccccc1 (stereo not given)	23	-5	-13	-12	82*	85*
CC(=O)Nc1ccc(S(=O)(=O)N(C)c2ccc(OCC(=O)NCCc3ccccc3F)cc2)cc1	-8	-2	/	/	6	/
Cc1cccc(CNC(=O)c2ccc(NC(=O)C3=CSCCO3)cc2)c1	14	-9	-1	-10	0	/
CC1CCCC(NC(=O)COC(=O)c2ccc3ncsc3c2)C1C (stereo not given)	4	-2	/	70	-1	/
Cn1c(-c2ccc(F)cc2)cnc1NCc1cccc([N+](=O)[O-])c1	22	-6	-1	123	76*	78*
COC(=O)C1N[C@@H]([C@@H](NC(=O)COc2ccccc2)C(=O)Nc2ccc(OC)cc2)SC1(C)C (stereo not given in full)	-8	-3	-7	7	4	/
Cc1cc(N2CCN(Cc3nc(-c4ccc(Cl)cc4)oc3C)CC2)cc(C)n1	-4	-7	8	516	-5	/
O=C(N/N=C/c1ccc(Br)o1)/C(=C/c1ccc([N+](=O)[O-])cc1)NC(=O)c1ccccc1	-10	14	?	11	58*	32*
O=C(CN(C(=O)c1cccc([N+](=O)[O-])c1)C1CCCCC1)Nc1ccc(Cl)c([N+](=O)[O-])c1	1	8	-1	3	81*	26
COCCCn1c(=NC(=O)c2ccccc2)c(C#N)cc2c(=O)n3cccc(C)c3nc21	1	7	11	-15	51*	46
Cn1c(-c2cccc([N+](=O)[O-])c2)cnc1NCc1cccc(F)c1	11	3	1	20	7	/
COC(=O)[C@@]12CCCCN1[C@H](c1ccc(-c3ccc4c(c3)OCO4)cc1)[C@H]1C(=O)N(C)C(=O)[C@H]12	-9	2	/	-6	79*	17
COc1cccc(/C=N/Nc2ncnc(Cl)c2N)c1O	-2	-5	0	-14	-8	/
CCCCC(Nc1ncnc2ccccc12)C(=O)O (stereo not given)	2	0	-9	9	-5	/
COc1ccc(S(=O)(=O)N(C)C[C@@H]2OCCCC[C@@H](C)Oc3ccc(NS(=O)(=O)c4cccs4)cc3C(=O)N([C@H](C)CO)C[C@@H]2C)cc1	/	8	/	/	67*	15
Cc1ccc2oc(Nc3nc(-c4ccccc4)cc(=O)[nH]3)nc2c1	-10	/	-9	/	/	/
CC(C)Cn1c(N)cc(=O)n(C)c1=O	-2	-4	9	-7	-8	/
Cc1ccc(NC(=O)Cn2c(O)c(N=NC(=O)c3ccncc3)c3ccccc32)cc1	-6	17	0	27	-3	/
CCCCNC(=O)CNC(=S)N(Cc1ccccc1F)C1CCCCC1	3	-9	11	-24	5	/
O=C(NCc1ccc(Cl)s1)c1cc(COc2c(F)cccc2F)on1	12	0	1	-12	18	/
CCN1/C(=C/C=C/c2sc3ccccc3[n+]2CC)Sc2ccccc21	24	6	27	-2	-17	/
COc1ccc(C(C)=NNc2ccc([N+](=O)[O-])cc2S(=O)(=O)Nc2ccccc2C(=O)O)c(OC)c1	36	17	/	-11	71*	68*
SMILES	ATG4B inhibitor	NadD inh	Calb FLC	Mot1-301 SUMO	FAS TE block	FAS-TE inh conf
O=C1C(Sc2ccccc2)=C[C@@]2(O)CC[C@@H](O)[C@]1(Sc1ccccc1)[C@H]2O	/	1	/	/	-12	/
COCCCNC(=O)c1ccc2c(=O)n(Cc3ccc4c(c3)OCO4)c(=S)[nH]c2c1	-13	-3	-2	-12	-11	/
N#Cc1c(C(F)(F)F)cc(-c2cccs2)nc1SC(C(=O)O)c1ccccc1 (stereo not given)	25	9	14	-3	75*	82*
O=C(COc1ccccc1)Nc1cccc(-c2nn[nH]n2)c1	-3	2	-3	98	-4	/
Cc1nc2ccc([N+](=O)[O-])cc2c(=O)n1Cc1ccccc1Br	2	11	1	-7	71*	29
O=C1CN(C(=O)c2cc([N+](=O)[O-])ccc2Cl)C(c2ccc(F)cc2)c2cc(F)ccc2N1 (stereo not given)	-3	1	-3	-10	75*	41
Cc1ccc(S(=O)(=O)/C(C#N)=C/c2c(N3CCOCC3)nc3c(C)cccn3c2=O)cc1	30	2	0	-16	56*	6
CS(=O)(=O)Nc1ccc2c(c1)[C@H]1C[C@H](CC(=O)NCc3cccc(F)c3)O[C@@H](CO)[C@H]1O2	/	1	/	/	-4	/
COc1ccccc1-c1c(-c2ccc(OCC(=O)NN)cc2O)n[nH]c1C(F)(F)F	-2	6	-5	22	-12	/
CCCCC(=O)N/N=C/c1cc([N+](=O)[O-])ccc1N1CCOCC1	3	2	25	1	66*	74*
CCCn1c(=S)[nH]c2cc(C(=O)N3CCN(c4ccccc4)CC3)ccc2c1=O	/	3	/	/	4	/
CCOC1=C2CN(S(=O)(=O)c3ccc(C)cc3)[C@H](c3cccc4ccccc34)C[C@H]2[C@H]2C(=O)N(c3ccccc3)C(=O)[C@H]2C1	/	22	/	/	77*	24
O=C(N/N=C/c1cc([N+](=O)[O-])cc([N+](=O)[O-])c1O)C(O)(c1ccccc1)c1ccccc1	29	12	/	47	52*	61*
O=C(NCc1ccccc1)c1[nH]c(C(F)(F)F)nc1-c1ccccc1	/	-10	/	/	-11	/
COCCN(C(=O)c1cc(-c2ccco2)nc2ccccc12)c1c(N)n(Cc2ccccc2)c(=O)[nH]c1=O	9	12	/	3	-1	/
O=C1OCCN1C(=O)[C@H]1[C@H](c2ccccc2)C(c2ccccc2)=NN1c1ccc(Br)cc1	-1	13	/	/	90*	41
